{
  "source": "PubChem BioAssay (NCI)",
  "note": "Compounds without any hit were thinned out: in the full panel of roughly 83,000, 20% have a hit.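 Testing used 96-well plates and a 48-hour single-concentration exposure. Example: -40 means 40% of the starting cells died.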 Unmarked numbers belong to inactive results. Calls of active or inactive are those of the source. The calls were made as follows: active = growth percent below 10; inactive = the rest.",
  "data": [
    {"test_system": "OVCAR-8 ovarian", "experiment": "NCI-60 one-dose screen, 48 h (100 = growth as untreated, 0 = no growth, -100 = all killed)", "conditions": "10 µM unless noted", "values": [
      {"smiles": "Cc1ccc2c(c1)c(Sc1ccc(C(=O)NO)cc1)c1n2CN(C)CC1", "growth": "5.57% (active)"},
      {"smiles": "O=C1NC(=S)S/C1=C\\c1cccc([N+](=O)[O-])c1", "growth": "101%"},
      {"smiles": "CCCN(CCC)c1ccc(/C=C/c2ccc3cc(OCC)ccc3n2)cc1", "growth": "94.6%"},
      {"smiles": "Clc1ccc(C2=NN(c3ccccc3)[C@H](c3cn(-c4ccccc4)nc3-c3ccccc3)C2)cc1", "growth": "106%"},
      {"smiles": "COc1cc(C(=O)/C=C/c2c(-c3cccs3)nc3sccn23)cc(OC)c1OC", "growth": "0.926% (active)"},
      {"smiles": "CCOC(=O)C1=C(C)N2C(=NC3=C(CCCC/C3=C\\c3cc(OC)c(OC)c(OC)c3)C2c2cc(OC)c(OC)c(OC)c2)S1", "note": "(centres undefined)", "growth": "63.6%"},
      {"smiles": "CN1CCN(c2nc(-c3ccncc3)nc3sc4c(c23)CCCCCC4)CC1", "growth": "82.9%"},
      {"smiles": "COc1ccc(-n2ncc3c4nc(OC)c(S(=O)(=O)c5ccccc5)cc4ccc32)cc1", "growth": "52.7%"},
      {"smiles": "COc1ccc(C2CC(c3cc(OC)c(OC)c(OC)c3)=NN2c2ccc(S(N)(=O)=O)cc2)cc1", "note": "(centres undefined)", "growth": "61.9%"},
      {"smiles": "Cc1nn(CC(=O)O)c2c1C(=O)CC(C)(C)C2", "growth": "104%"},
      {"smiles": "O=C1C(Br)=C(c2ccccc2)C(=O)C(Br)=C1c1ccccc1", "growth": "91.9%"},
      {"smiles": "Cc1ccc(C)c2c1sc1nc3nc4sc5ccccc5n4c(=N)c3c(=O)n12", "growth": "116%"},
      {"smiles": "Nc1cc(Br)c(-c2nnc(CCC(=O)c3nc4ccccc4[nH]3)o2)c(Br)c1", "growth": "95.2%"},
      {"smiles": "COc1ccc(Nc2nc(NCCNc3ccnc4cc(Cl)ccc34)nc(N3CCOCC3)n2)cc1", "growth": "71.4%"},
      {"smiles": "Cc1nc2cc(Nc3nc(N4CCOCC4)nc(N4CCN(C)CC4)n3)ccc2n1Cc1ccccc1", "growth": "98.3%"},
      {"smiles": "COc1ccc(-c2nc3sc(C)cn3c2/C=C/C(=O)c2cc(OC)c(OC)c(OC)c2)cc1", "growth": "35.7%"},
      {"smiles": "O=[N+]([O-])c1ccc(O)c2ncccc12", "growth": "25.3%"},
      {"smiles": "CC1(C)N=C(N)N=C(N)N1c1cccc(/C=C/C=C/c2cccc([N+](=O)[O-])c2)c1", "growth": "84.1%"},
      {"smiles": "O=c1nc(NO)[nH]c(=O)n1Cc1ccccc1", "growth": "104%"},
      {"smiles": "C[C@@H](Oc1cc(-c2cnn(C3CC4(CCNCC4)C3)c2)cnc1N)c1c(F)ccc(Cl)c1Cl", "growth": "39.8%"},
      {"smiles": "C=CC(=O)N1CC2(CC(n3nc(-c4ccc(Oc5ccccc5)cc4)c4c(N)ncnc43)C2)C1", "growth": "28.7%"},
      {"smiles": "COc1ccc(OC)c(C2C(C#N)=C(N)Oc3cc(O)ccc32)c1", "note": "(centres undefined)", "growth": "100%"},
      {"smiles": "CC(C)(C)[Si](C)(C)OC1[C@@H](O[Si](C)(C)C(C)(C)C)[C@@H](CNC(=O)NC(=O)C(F)(F)F)O[C@H]1n1cnc2c(NC(=O)Nc3ccccc3)ncnc21", "note": "(some centres undefined)", "growth": "82%"},
      {"smiles": "Nc1nc(N)c(N=Nc2c(Br)cc(S(N)(=O)=O)cc2Br)c(N)n1", "growth": "98.4%"},
      {"smiles": "O=C(NCc1cccnc1)c1ccc([N+](=O)[O-])o1", "growth": "4.23% (active)"},
      {"smiles": "Cn1c(=O)c2c(-c3ccccc3F)n(-c3ccc4c(c3)OCO4)cc2n(C)c1=O", "growth": "99.1%"},
      {"smiles": "Nc1nc2c(s1)CCc1c-2c(Br)n(Cc2ccccc2)c1Br", "growth": "74.3%"},
      {"smiles": "CN1CCc2c(c3ccccc3c3ccccc23)C1", "growth": "37.3%"},
      {"smiles": "COc1cccc(C2C3=C(COC3=O)N(CCO)c3cc4c(cc32)CCC4)c1", "note": "(centres undefined)", "growth": "20.9%"},
      {"smiles": "O=C(Nc1ccc(F)cc1)c1ccc(C(=O)Nc2ccc(F)cc2)cc1", "growth": "99.6%"},
      {"smiles": "Cc1cc(O)cc2c1[C@H]1CC[C@]3(C)[C@@H](O)CC[C@H]3[C@@H]1C=C2", "growth": "95.3%"},
      {"smiles": "C[C@@H](Oc1cc(-c2cnn(C3CC4(CCCNC4)C3)c2)cnc1N)c1c(Cl)ccc(F)c1Cl", "note": "(some centres undefined)", "growth": "43.4%"},
      {"smiles": "Clc1ccc(Nc2nc(Nc3ccccc3)nc(Nc3ccc(-c4cc(-c5ccc(Cl)cc5)on4)cc3)n2)cc1", "growth": "39.4%"},
      {"smiles": "Cc1nc(-c2ccccc2)cc2c(O)c(C(=O)N/N=C/Cc3ccccc3)[nH]c(=O)c12", "growth": "103%"}
    ]}
  ]
}
